The values that follow come from PubChem BioAssay AID743099 (Vanderbilt Specialized Chemistry Center, 2013).

Each structure is given as a SMILES string. The source made the active and inactive calls. How the calls were made is not given here.

For this experiment, the target named is Muscarinic acetylcholine receptor M2 (Homo sapiens) (UniProt P08172). In words: human M2 receptor modulation in M5 NAM selectivity check, counter-screen for M5 NAM project, cell-based, CHO-K1 hM2/Gqi5, Fluo-4 calcium flux, ACh EC20 (AID 743099). Conditions: series mostly up to 30 µM.
Chain of Muscarinic acetylcholine receptor M2 (Homo sapiens) (P08172 whole entry, looked up): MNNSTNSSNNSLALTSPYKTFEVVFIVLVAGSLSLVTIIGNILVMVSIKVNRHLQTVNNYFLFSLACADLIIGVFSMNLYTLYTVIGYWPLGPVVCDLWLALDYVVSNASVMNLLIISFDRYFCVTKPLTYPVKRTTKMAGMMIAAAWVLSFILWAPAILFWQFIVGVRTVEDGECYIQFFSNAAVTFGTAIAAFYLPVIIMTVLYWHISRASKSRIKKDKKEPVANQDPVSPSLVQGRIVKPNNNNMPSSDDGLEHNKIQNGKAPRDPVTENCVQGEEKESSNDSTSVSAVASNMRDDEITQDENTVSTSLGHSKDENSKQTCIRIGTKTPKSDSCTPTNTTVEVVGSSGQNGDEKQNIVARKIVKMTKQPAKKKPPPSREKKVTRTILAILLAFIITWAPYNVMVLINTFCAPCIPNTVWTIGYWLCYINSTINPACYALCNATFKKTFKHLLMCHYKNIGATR
`O=C(c1ccc(F)c(F)c1)N1CCN2C(=O)c3ccccc3C12c1ccccc1` (stereo not given): the outcome was inactive.

For `O=C(c1cc(F)cc(F)c1)N1CCN2C(=O)c3ccccc3C12c1ccc(Cl)cc1` (stereo not given), the result was inactive.

As to `O=C(c1ccc(F)c(F)c1)N1CCN2C(=O)c3ccccc3[C@@]12c1ccc(Cl)cc1`, the outcome was inactive.

Consider `O=C(c1ccc(F)c(F)c1)N1CCN2C(=O)c3ccccc3C12c1ccc(Cl)cc1` (stereo not given), for which the outcome was inactive.

In the case of `O=C(c1ccc(F)cc1)N1CCN2C(=O)c3ccccc3C12c1ccccc1` (stereo not given), the outcome was inactive.
